Reference: PubChem BioAssay (Tox21)
Inconclusive results are not listed. Activity calls are given as the source filed them. Unless noted, the call rests on the fitted dose curve; in most records, active means well fitted curve in the direction sought with a large enough effect in the repeat runs; inconclusive means weak or mixed curves; inactive means no such curve, though single readings can be large; an effect the other way counts as inactive or inconclusive.

How the values were obtained:
[1] = target: Luciferin 4-monooxygenase (Photinus pyralis) (UniProt P08659); test: qHTS assay to identify small molecule inhibitors of firefly luciferase (AID 1224835); further: nearly all actives have a fitted effect of over 25% in size; further: potency means the concentration at half of the fitted maximal effect; on activity change, negative = inhibition: series mostly up to about 120 µM
In short: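 Inhibition of purified Photinus luciferase is measured by luminescence. Substrate levels (D-luciferin, ATP) sit at their KM values. Each compound is tested in a concentration series.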

[2] = qHTS assay to identify small molecule agonists of the constitutive androstane receptor (CAR) signaling pathway - cell viability counter screen (AID 1224836); further: series mostly up to about 92 µM; nearly all actives have a fitted effect of over 45% in size
In short: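 Compound titrations (15 concentrations) went onto HepG2-CYP2B6-hCAR cells 4 h after seeding, alongside PK11195 at a final 0.75 uM; a 23 h, 37 C/5% CO2 incubation preceded CellTiter-Fluor viability measurement.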

[3] = qHTS assay to identify small molecule antagonists of the constitutive androstane receptor (CAR) signaling pathway - cell viability counter screen (AID 1224837); further: series mostly up to about 92 µM; nearly all actives have a fitted effect of over 45% in size
In short: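 Counter screen run in HepG2-CYP2B6-hCAR cells: 4 hr settle, compound titration (15 concentrations) with 50 nM CITCO, 23 hr at 37 C/5% CO2, CellTiter-Fluor fluorescence.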

[4] = qHTS assay to identify small molecule antagonists of the estrogen related receptor signaling pathway with the pleiotropic PPARgamma coactivator (PGC) from Tox21 10K library - cell viability counter screen (AID 1224840; active means well fitted cell-killing curve with a large enough effect in the repeat runs, not every such curve was filed as active; further: nearly all actives have a fitted effect of over 40% in size)
In short: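 Following seeding of 2,000 PGC/ERR cells/well and 6 hours' incubation, test compounds were delivered in DMSO. The plates then sat 17.5 hours at 37 C before a fluorogenic live-cell protease reagent (CellTiter-Fluor) was read after 30 min.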

[5] = target: Nuclear receptor subfamily 1 group I member 3 (Homo sapiens) (UniProt Q14994); test: qHTS assay to identify small molecule antagonists of the constitutive androstane receptor (CAR) signaling pathway (AID 1224838);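 further: HepG2 cells stably expressing hCAR with CYP2B6 luciferase reporter stimulated by CITCO; nearly all actives have a fitted effect of over 40% in size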
In short: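 Cell line: HepG2 double-stable for hCAR and CYP2B6-2.2kb reporter. Agonist: CITCO, 50 nM final. Compounds: 15 concentrations, 24 h, 37 C. Detection: ONE-Glo luminescence.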

[6] = target: Nuclear receptor subfamily 1 group I member 3 (Homo sapiens) (UniProt Q14994); test: qHTS assay to identify small molecule agonists of the constitutive androstane receptor (CAR) signaling pathway (AID 1224839); further: nearly all actives have a fitted effect of over 15% in size; further: potency means the concentration at half of the fitted maximal effect;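 on activation: HepG2 cells stably carrying human CAR and a CYP2B6 luciferase reporter; series mostly up to about 92 µM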
In short: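 In this screen, CAR-driven CYP2B6 promoter activity is measured by luminescence in HepG2-CYP2B6-hCAR cells after 24 h with test compounds and 0.75 uM PK11195 (final concentration).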

[7] = qHTS assay to identify small molecule agonists of the estrogen related receptor signaling pathway with the pleiotropic PPARgamma coactivator (PGC) from Tox21 10K library (AID 1224842); further: nearly all actives have a fitted effect of over 15% in size
In short: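 Luminescence from One-Glo (30 min, room temperature) measured after PGC/ERR cells had 18 h at 37 C with pinned compound (23 nL in DMSO). Cells had been seeded at 2,000 per well and pre-incubated 6 h.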

[8] = qHTS assay to identify small molecule antagonists of the estrogen related receptor (ERR) signaling pathway from Tox21 library - cell viability counter screen (AID 1224834); further: nearly all actives have a fitted effect of over 30% in size
In short: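 After 17.5 h of compound exposure at 37 C, ERR cells are incubated with CellTiter-Fluor for 30 min and fluorescence intensity serves as the viability measure.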

[9] = qHTS assay to identify small molecule antagonists of the estrogen related receptor signaling pathway with the pleiotropic PPARgamma coactivator (PGC) from Tox21 10K library (AID 1224841; call rule not given here; further: actives are mostly falling curves and most rising ones were filed inactive; nearly all actives have a fitted effect of over 50% in size; further: potency means the concentration at half of the fitted maximal effect; on activity, negative = inhibition: series mostly up to about 92 µM)
In short: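 qHTS antagonist format: PGC/ERR cells, 2k/well, compound in DMSO by pin transfer after 6 h attachment, 18 h treatment at 37 C, One-Glo luminescence read at 30 min.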
On the % scale 0 is the no-effect control and ±100 the full control effect.

Chain of Luciferin 4-monooxygenase (Photinus pyralis) (P08659 whole entry, looked up): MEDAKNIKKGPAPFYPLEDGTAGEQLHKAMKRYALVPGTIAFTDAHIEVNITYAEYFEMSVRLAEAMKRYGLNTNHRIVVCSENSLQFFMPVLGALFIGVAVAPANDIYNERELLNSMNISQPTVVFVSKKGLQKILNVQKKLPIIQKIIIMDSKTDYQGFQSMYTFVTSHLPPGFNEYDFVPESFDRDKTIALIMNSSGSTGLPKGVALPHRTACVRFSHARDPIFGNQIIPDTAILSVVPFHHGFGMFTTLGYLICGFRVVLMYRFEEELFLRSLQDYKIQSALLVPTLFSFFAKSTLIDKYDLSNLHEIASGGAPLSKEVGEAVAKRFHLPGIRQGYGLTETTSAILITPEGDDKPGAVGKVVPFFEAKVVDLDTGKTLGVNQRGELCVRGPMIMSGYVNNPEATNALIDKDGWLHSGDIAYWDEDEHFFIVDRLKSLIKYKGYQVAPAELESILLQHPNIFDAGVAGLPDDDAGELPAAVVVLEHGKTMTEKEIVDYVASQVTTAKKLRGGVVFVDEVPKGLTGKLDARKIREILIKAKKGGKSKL
Chain of Nuclear receptor subfamily 1 group I member 3 (Homo sapiens) (Q14994 whole entry, looked up): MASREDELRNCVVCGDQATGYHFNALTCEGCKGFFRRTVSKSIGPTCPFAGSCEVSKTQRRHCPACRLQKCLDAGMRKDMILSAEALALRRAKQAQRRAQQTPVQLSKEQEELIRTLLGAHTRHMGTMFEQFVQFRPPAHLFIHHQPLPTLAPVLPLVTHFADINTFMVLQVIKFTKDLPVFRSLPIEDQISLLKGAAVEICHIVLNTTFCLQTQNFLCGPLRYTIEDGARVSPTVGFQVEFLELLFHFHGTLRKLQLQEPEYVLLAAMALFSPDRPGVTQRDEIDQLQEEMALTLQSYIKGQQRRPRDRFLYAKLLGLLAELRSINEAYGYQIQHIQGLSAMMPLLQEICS

Cc1ccccc1C(=O)Nc1ccc(C(=O)N2CCCC(N(C)C)c3ccccc32)cc1 (stereo not given)
inactive: Potency [1] | Potency [2] | Potency [3] | outcome [4]

N[C@@H](COP(=O)(O)O)C(=O)O
inactive: activity change, negative = inhibition [1] 0.319% [at 23.6 µM] | viability change, negative = cytotoxic [2] 0.478% [at 19 µM] | activity change, negative = cytotoxicity [3] 10.4% [at 19 µM] | activity, negative = inhibition [5] 2.8% [at 19 µM] | activation [6] -2.56% [at 19 µM] | viability change, negative = cytotoxic [4] 2.06% [at 19 µM]

ClCCCl
inactive: Potency [1] | Potency [2] | Potency [3] | outcome [5] | Potency [6] | outcome [4] | outcome [7]

O=C1c2ccccc2C(=O)c2cc(S(=O)(=O)O)ccc21
inactive: Potency [8] | Potency [2] | outcome [5] | Potency [6] | outcome [4]

OC[C@H](Cc1cccc(O)c1)[C@H](CO)Cc1cccc(O)c1
inactive: Potency [8] | Potency [3] | outcome [5] | Potency [6] | outcome [4] | Potency [9] | outcome [7]

CC(=O)c1sc(C)nc1C
inactive: Potency [8] | Potency [3] | outcome [5] | Potency [6] | outcome [4] | Potency [9] | outcome [7]

CC[C@H](C)C(=O)O[C@H]1C[C@H](O)C=C2C=C[C@H](C)[C@H](CC[C@@H](O)C[C@@H](O)CC(=O)O)[C@H]21
inactive: Potency [8] | Potency [2] | outcome [4]

O=S(=O)(O)c1cc(O)c2ccc(Nc3ccccc3)cc2c1
inactive: Potency [2] | Potency [3] | outcome [5] | Potency [6] | outcome [4]
active: Potency [1] 17.8 µM

CCCCCCCCC1CCC(=O)O1 (stereo not given)
inactive: Potency [1] | Potency [2] | Potency [3] | outcome [5] | outcome [4] | Potency [9] | outcome [7]
active: Potency [6] 30.6 µM

O=C(OCC(COC(=O)c1cccnc1)(COC(=O)c1cccnc1)COC(=O)c1cccnc1)c1cccnc1
inactive: Potency [1] | Potency [2] | Potency [3] | outcome [5] | Potency [6] | outcome [4]

O=C(OCc1ccccc1)C(=O)OCc1ccccc1
inactive: Potency [8] | Potency [2] | outcome [5] | Potency [6] | outcome [4] | Potency [9] | outcome [7]

NNc1nnc(NN)c2ccccc12
inactive: Potency [2] | Potency [3] | outcome [5] | Potency [6] | outcome [4]
active: Potency [1] 17.4 µM

COc1cc(N)ccc1C
active: Potency [9] 1.52 µM
inactive: Potency [1] | Potency [2] | Potency [3] | outcome [5] | outcome [4] | outcome [7]

CCC(C)(CCC(C)C)C(=O)O (stereo not given)
inactive: Potency [8] | outcome [4] | Potency [9] | outcome [7]

Cc1cc(NC(=O)C2=C(O)c3ccccc3S(=O)(=O)N2C)no1
inactive: Potency [8] | Potency [2] | outcome [4]

CCC(C=O)CC
inactive: Potency [8] | Potency [3] | outcome [5] | Potency [6] | outcome [4] | Potency [9]

N[C@@H](CCC(=O)N[C@@H](CS)C(=O)NCC(=O)O)C(=O)O
inactive: viability change, negative = cytotoxic [8] 0.69% [at 19 µM] | activity change, negative = cytotoxicity [3] 7.5% [at 19 µM] | viability change, negative = cytotoxic [4] 15.7% [at 19 µM]

CCO[Si](CCCS)(OCC)OCC
inactive: Potency [8] | Potency [2] | outcome [4] | Potency [9] | outcome [7]

O=C(NCC(O)CO)c1c(I)c(C(=O)NCC(O)CO)c(I)c(N(CCO)C(=O)CO)c1I (stereo not given)
inactive: Potency [8] | Potency [2] | outcome [5] | Potency [6] | outcome [4]

CCCC/C=C\CCCCCCCCCC=O
inactive: Potency [1] | Potency [2] | outcome [5] | Potency [6] | outcome [4] | Potency [9] | outcome [7]

COc1ccc(-c2cc(=O)c3c(O)cc(O[C@@H]4O[C@H](CO[C@@H]5O[C@@H](C)[C@H](O)[C@@H](O)[C@H]5O)[C@@H](O)[C@H](O)[C@H]4O)cc3o2)cc1O
inactive: Potency [2] | Potency [3] | outcome [4] | Potency [9] | outcome [7]

O=C(/N=N/C(=O)OCc1ccccc1)OCc1ccccc1
active: Potency [6] 54.5 µM
inactive: Potency [2] | Potency [3] | outcome [5] | outcome [4]

C[C@@H]1O[C@@H](O[C@@H]2[C@@H](O)[C@H](OCCc3ccc(O)c(O)c3)O[C@H](CO[C@@H]3O[C@H](CO)[C@@H](O)[C@H](O)[C@H]3O)[C@H]2OC(=O)/C=C/c2ccc(O)c(O)c2)[C@H](O)[C@H](O)[C@H]1O
inactive: Potency [2] | Potency [3] | outcome [5] | Potency [6] | outcome [4]

C=C(C)C(=O)OCCN(CC)CC
inactive: Potency [1] | outcome [5] | Potency [6] | outcome [4]

Cc1ccccc1N=O
inactive: Potency [1] | Potency [2] | Potency [3] | outcome [4] | Potency [9] | outcome [7]

CCCCCCCCCCl
inactive: Potency [3] | outcome [4] | Potency [9] | outcome [7]

CCCCCCOc1ccccc1C(N)=O
inactive: Potency [2] | Potency [3] | outcome [4]

O=C(OCC1(COC(=O)c2cccnc2)CCCC(COC(=O)c2cccnc2)(COC(=O)c2cccnc2)C1O)c1cccnc1
inactive: Potency [1] | Potency [3] | outcome [5] | Potency [6] | outcome [4]

Nc1cccc(O)c1
inactive: Potency [1] | Potency [3] | outcome [5] | Potency [6] | outcome [4]

Cc1cccc(C)c1NC(=O)c1ccccc1C(=O)O
inactive: Potency [2] | Potency [3] | outcome [5] | Potency [6] | outcome [4] | Potency [9] | outcome [7]

CN=C(NC#N)Nc1ccc(C2=NNC(=O)CC2C)cc1 (stereo not given)
inactive: Potency [1] | Potency [3] | outcome [5] | Potency [6] | outcome [4] | Potency [9] | outcome [7]

CCCCNc1ccc(C(=O)OCCN(C)C)cc1
inactive: Potency [1] | Potency [2] | outcome [5] | outcome [4]

CCCCCCOC(=O)CC
inactive: Potency [2] | Potency [3] | outcome [5] | Potency [6] | outcome [4] | Potency [9] | outcome [7]

N[C@@H](CCC(=O)Nc1ccc([N+](=O)[O-])cc1)C(=O)O
inactive: Potency [1] | outcome [5] | Potency [6] | outcome [4] | Potency [9] | outcome [7]

NS(=O)(=O)c1cc2c(cc1Cl)CN(C1CCCCC1)C2=O
inactive: Potency [2] | Potency [3] | outcome [5] | Potency [6] | outcome [4]

CCOc1cc([N+](=O)[O-])c(OCC)cc1N1CCOCC1
inactive: Potency [1] | Potency [2] | outcome [4]

COCCOC(=O)C1=C(C)NC(C)=C(C(=O)OC(C)C)C1c1cccc([N+](=O)[O-])c1 (stereo not given)
inactive: Potency [1] | outcome [5] | outcome [4]

O=C(OCC(O)CO)c1ccccc1Nc1ccnc2c(C(F)(F)F)cccc12 (stereo not given)
inactive: Potency [2] | Potency [3] | outcome [5] | Potency [6] | outcome [4]

CC(=O)Nc1cccc(C)c1
inactive: Potency [3] | outcome [4]

CC(N)C(=O)OC(C)(C)Cc1ccc(Cl)cc1 (stereo not given)
inactive: Potency [1] | Potency [2] | outcome [5] | Potency [6]

O=C(c1ccc(O)cc1)c1ccc(O)c(O)c1O
inactive: outcome [5] | outcome [4] | Potency [9] | outcome [7]
active: Potency [1] 63.5 µM

BrCc1cccc(Oc2ccccc2)c1
inactive: Potency [2] | Potency [3] | outcome [5] | outcome [4] | Potency [9] | outcome [7]

CC(CN)CC(C)(C)CCN (stereo not given)
inactive: Potency [2] | Potency [3] | outcome [5] | Potency [6] | outcome [4]

c1ccc2c(c1)ccc1c3ccccc3ccc21
inactive: Potency [3] | outcome [5] | outcome [4]

CC(C)C(=O)OCc1cccc(OC(=O)[C@@H]2N3C(=O)[C@@H](NC(=O)Cc4ccccc4)[C@H]3SC2(C)C)c1
inactive: Potency [1] | Potency [2] | outcome [4]

CC(=O)Nc1ccc(S(=O)(=O)Cl)cc1
inactive: Potency [1] | Potency [2] | outcome [5] | Potency [6] | outcome [4] | outcome [7]

Nc1nnc(-c2cccc(Cl)c2Cl)c(N)n1
inactive: Potency [1] | Potency [3] | outcome [4]

O=S(=O)(O)CCN1CCN(CCO)CC1
inactive: Potency [1] | Potency [3] | outcome [5] | Potency [6] | outcome [4] | Potency [9] | outcome [7]

CCCCOC(=O)c1ccccc1
inactive: Potency [3] | outcome [4] | Potency [9] | outcome [7]

Nc1ccc2cc(S(=O)(=O)O)cc(O)c2c1
inactive: Potency [2] | Potency [3] | outcome [5] | Potency [6] | outcome [4] | Potency [9] | outcome [7]

O=C(O)c1ccc(Cl)cc1Cl
inactive: Potency [1] | Potency [3] | outcome [4]

Cc1cc(C(C)(C)C)c(O)c(C)c1CC1=NCCN1
inactive: Potency [1] | Potency [3] | outcome [5] | Potency [6] | outcome [4]

CC(=O)/C=C/C1C(C)=CCC(C)C1(C)C (stereo not given)
inactive: Potency [3] | outcome [5] | Potency [6] | outcome [4] | Potency [9] | outcome [7]

CCCCOCCOC(=O)COc1nc(Cl)c(Cl)cc1Cl
inactive: Potency [1] | Potency [2] | Potency [3] | outcome [4] | Potency [9] | outcome [7]

CC(=O)NCc1c(I)c(NC(C)=O)c(I)c(C(=O)O)c1I
inactive: Potency [1] | Potency [3] | outcome [5] | Potency [6] | outcome [4] | Potency [9] | outcome [7]

CC1(CO)CN(c2ccccc2)NC1=O (stereo not given)
inactive: Potency [2] | Potency [3] | outcome [5] | outcome [4]

O=C1c2cccc3c2[C@H](CCC3)CN1[C@@H]1CN2CCC1CC2
inactive: Potency [1] | outcome [4] | Potency [9]
